PubChem BioAssay (NCI)
The panel holds about 83,000 compounds, 20% with a hit somewhere; the sample as a whole holds those more often.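 48-hour exposure, single concentration, 96-well plates; percent growth endpoint where 0 means no net growth. Active: below 10.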 A number with no mark means an inactive call. Active and inactive are the calls of the source.

What was measured:
Assay in all cases: NCI-60 one-dose screen, 48 h (100 = growth as untreated, 0 = no growth, -100 = all killed)
Settings in all cases: 10 µM unless noted
NCI-H23 lung = test system: NCI-H23 lung
NCI-H226 lung = test system: NCI-H226 lung
NCI-H322M lung = test system: NCI-H322M lung
HOP-62 NSCLC = test system: HOP-62 NSCLC
NCI-H460 lung = test system: NCI-H460 lung
HOP-92 NSCLC = test system: HOP-92 NSCLC
NCI-H522 lung = test system: NCI-H522 lung
A549/ATCC NSCLC = test system: A549/ATCC NSCLC
786-0 renal = test system: 786-0 renal
DU-145 prostate = test system: DU-145 prostate
K-562 leukemia = test system: K-562 leukemia
MALME-3M melanoma = test system: MALME-3M melanoma
MDA-MB-231 breast = test system: MDA-MB-231 breast
RXF 393 renal = test system: RXF 393 renal
SF-268 CNS = test system: SF-268 CNS
SF-295 CNS = test system: SF-295 CNS
SF-539 CNS = test system: SF-539 CNS
UACC-257 melanoma = test system: UACC-257 melanoma
M14 melanoma = test system: M14 melanoma

| Compound | growth (NCI-H23 lung) | growth (NCI-H226 lung) | growth (NCI-H322M lung) | growth (HOP-62 NSCLC) | growth (NCI-H460 lung) | growth (HOP-92 NSCLC) | growth (NCI-H522 lung) | growth (A549/ATCC NSCLC) | growth (786-0 renal) | growth (DU-145 prostate) | growth (K-562 leukemia) | growth (MALME-3M melanoma) | growth (MDA-MB-231 breast) | growth (RXF 393 renal) | growth (SF-268 CNS) | growth (SF-295 CNS) | growth (SF-539 CNS) | growth (UACC-257 melanoma) | growth (M14 melanoma) |
| --- | --- | --- | --- | --- | --- | --- | --- | --- | --- | --- | --- | --- | --- | --- | --- | --- | --- | --- | --- |
| CCNCCNc1cc(-c2ccc(C(F)(F)F)cc2)c(C#N)c2nc3cc(Cl)c(Cl)cc3n12 | -76.6% (active) | 99.8% | -95.4% (active) | -82.4% (active) | -71.6% (active) | -83.5% (active) | -73.3% (active) | -88.4% (active) | -78% (active) | -93% (active) | -63.7% (active) | -77.9% (active) | -73.2% (active) | -96.3% (active) | -76.3% (active) | -91.2% (active) | -92.9% (active) | -85.4% (active) | -81.5% (active) |
| Clc1ccc2c(NCCCN3CCN(c4nc(-n5ccnc5)nc5ccccc45)CC3)ccnc2c1 | 104% | 113% | 87.1% | 84.7% | 89.3% | 58.7% | 75.7% | 96.9% | 78.8% | 93.3% | -48.8% (active) | -83.2% (active) | 8.95% (active) | 37.1% | 80% | 61.2% | -83.7% (active) | 87.1% | -24% (active) |
| Clc1ccc2[nH]c3c(NCCCN4CCOCC4)ncnc3c2c1 | 76.8% | 86.1% | 68.9% | 83.5% | 69.3% | 67.8% | 90.3% | 80.1% | 80.3% | 87.3% | 31.6% | 93.9% | 56.7% | 70.5% | 99.6% | 64.7% | 95.4% | 98.2% | 73.8% |
| Cn1cc(Nc2nccc(-c3ccc(N4CCCC4)c(C#N)c3)n2)cn1 | 63.3% | 78.9% | 52% | 25.5% | 8.94% (active) | 67% | 22% | 22.6% | 42.7% | 55.7% | 9.73% (active) | 54.4% | 63.9% | 43.9% | 45.9% | 71.3% | 43.8% | 69.6% | 17.2% |
| CCOc1ccc(-c2nc3ccc(-c4nc5ccc(N6CCN(C)CC6)cc5[nH]4)cc3[nH]2)cc1OCC | -7.66% (active) | -8.92% (active) | 42.1% | 16.7% | 17.2% | 48.8% | -18.2% (active) | 79.2% | 22.3% | 11.1% | 12.8% | -34.7% (active) | 19.4% | -37.8% (active) | 19.3% | 27.2% | -42.7% (active) | 6.87% (active) | 10% |
| CS(=O)(=O)c1ccc(-c2[nH]c3ccc(F)cc3c2/C=N/O)cc1 | 94.3% | 92.8% | 90.1% | 80.7% | 105% | 87.6% | 82% | 82% | 95.8% | 97.2% | 89.4% | 105% | 89.2% | 104% | 93% | 100% | 88.8% | 86.7% | 96.6% |
| N#Cc1c(NC(=O)c2cccc(C(F)(F)F)c2)sc2c1CCC(=O)C2 | 0.847% (active) | 13.6% | 66.1% | 4.66% (active) | 3.47% (active) | -28.5% (active) | -15.2% (active) | 14.6% | 13.1% | 24% | 6.88% (active) | -64.9% (active) | -54.3% (active) | -23.5% (active) | 1.68% (active) | -6.4% (active) | -57.8% (active) | -3.73% (active) | -68.2% (active) |
| Cc1cnc(Nc2ccc(N3CCN(C)CC3)cc2)nc1Nc1ccc(Cl)c(NS(=O)(=O)C(C)(C)C)c1 | 18.9% | 7.11% (active) | 37.2% | 14.1% | 20.5% | -27.8% (active) | -28.8% (active) | -26.1% (active) | -30.4% (active) | 13.4% | 7.56% (active) | 19.3% | 4.33% (active) | -78.2% (active) | 15.7% | 26.1% | -36.4% (active) | 5.3% (active) | 8.84% (active) |
| CN(C)c1ccc2cc(-c3ccc(Cl)c(Cl)c3)c(N)nc2c1 | 15.4% | 42.3% | 54.6% | 66.2% | 27.6% | 28% | 22% | 32.9% | 55.4% | 56.2% | 12.1% | 29.8% | 63.1% | 63% | 50.1% | 11.9% | 48.5% | 21.3% | 25.5% |
| CC(C)(C)c1ccc(C(=O)Nc2sc3c(c2C(N)=O)CCC(=O)C3)cc1 | -15% (active) | 30.8% | 62.6% | 26.5% | -10.7% (active) | -22.7% (active) | -10.2% (active) | 15.1% | 23.8% | 24.7% | 4.82% (active) | -53.4% (active) | -59.5% (active) | -22.4% (active) | -2.29% (active) | -48.3% (active) | -77.8% (active) | -30.4% (active) | -49.2% (active) |
| CCCCCCN(CCCCCC)CC(O)c1cccc2ccc(Cl)cc12 (centres undefined) | 38.8% | 85.6% | 66.4% | 31.8% | 44% | 3.01% (active) | 38.1% | 67.2% | 53.2% | 61.8% | 32.9% | 65.6% | 43.3% | 24.1% | 121% | 42% | 65.5% | 74.4% | 63.3% |
| N=C(N)c1ccc(-c2ccc(/C=C/c3ccccc3)s2)cc1 | 55.2% | 84.7% | 1% (active) | 33.3% | -60.1% (active) | 34.7% | 20% | 12.7% | -38.3% (active) | 1.59% (active) | -27.7% (active) | 61.2% | -51.5% (active) | 39.2% | 60.7% | -61.7% (active) | 17.2% | 105% | 31.8% |
| Fc1ccc(Nc2ccc3cc(OCCCN4CCOCC4)ccc3n2)cc1F | 55.7% | 76.8% | 71.4% | 65.9% | 36.6% | 52.8% | -21.4% (active) | 42.9% | 48.6% | 64.2% | -12% (active) | 42.6% | -40.9% (active) | 61.1% | 59.3% | 19.7% | 37.5% | 30.4% | -6.62% (active) |
| C=C(Cl)COC(=O)C(C)(C)O | 99.4% | 113% | 90% | 105% | 104% | 103% | 93.8% | 94% | 101% | 102% | 93.7% | 98.7% | 121% | 111% | 101% | 102% | 102% | 92.2% | 103% |
| c1ccc(-c2oc3ccccc3c2-c2ccccc2)cc1 | 90.2% | 88.3% | 95.8% | 105% | 99.8% | 89.5% | 83% | 97.2% | 98.8% | 115% | 67.7% | 110% | 100% | 99.1% | 109% | 104% | 98.5% | 111% | 102% |
| Cc1cc(Cl)nc(N(CCCNc2ccnc3cc(Cl)ccc23)Cc2ccccn2)n1 | 33.6% | 65% | 68.7% | 64% | 48.7% | 30.6% | 40% | 56.1% | 47.4% | 66.2% | 4.3% (active) | 73.2% | 53.4% | 41.8% | 74.6% | 38.9% | 38.9% | 53.5% | 44.4% |
